Measured values reported in PubChem BioAssay AID1906 (The Scripps Research Institute Molecular Screening Center, 2009).
Among all 300,000 compounds or so, about 1,500 (0.5%) were called active.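 How the source made its calls: active means inhibition above the mean of all tested compounds plus 3 SD, set per screening campaign (cut at about 17% in these data); inactive means the rest.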 This excerpt belongs to a sample that is enriched for actives.

System: cathepsin L1 (Fasciola hepatica)
Assay: Fasciola hepatica cathepsin L1 inhibitors, primary screen, counter-screen for PFM18AAP inhibitor project, biochemical, QFRET, fluorogenic peptide substrate (AID 1906);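 further: 0% = plate median of test compound wells and 100% = 1 µM Z-Phe-Ala-diazomethylketone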
Conditions: recombinant F. hepatica cathepsin L1, Z-Leu-Arg-MCA fluorescence; at 5.96 µM; stronger effect = higher value

Q: With `Cc1oc2c(c1C(=O)N1CCOCC1)C(=O)c1ccccc1C2=O` as the molecule, how does the inhibition read?
A: 18.4% (active)

Q: For `COc1ccc(CC(NC(C)=O)C(=O)N2CCN(C(=O)Nc3cccc(Cl)c3)CC2)cc1OC` (configuration not stated), which inhibition is on record?
A: -4.54% (inactive)

Q: `CC(=O)c1cc(C#N)c(SCC(=O)C(C)(C)C)nc1C` was tested. Which inhibition did it give?
A: 5.58% (inactive)

Q: With `COc1cc(C(=O)N2CCN(C3CCC(C)CC3)CC2)cc(OC)c1OC` (configuration not stated) as the molecule, how does the inhibition read?
A: 1.26% (inactive)

Q: Which inhibition does the source give for `COCCn1c(N)c(N(Cc2ccccc2)C(=O)C2CCCCC2)c(=O)[nH]c1=O` here?
A: 3.45% (inactive)

Q: With `Cc1ccccc1-c1ccc(Nc2ccc(C(=O)N3CCOCC3)cc2)nn1` as the molecule, how does the inhibition read?
A: 0.35% (inactive)

Q: Which inhibition does the source give for `CC(=O)N1CCc2c(sc(NC(=O)CCS(=O)(=O)c3ccc(C)cc3)c2C(N)=O)C1` here?
A: -1.1% (inactive)

Q: Which inhibition does the source give for `CC(C)C(=O)Nc1c(O)c2ccccc2[nH]c1=O` here?
A: -1.29% (inactive)

Q: `CCc1ccccc1NC(=O)CSc1nnc(CCNC(=O)OC(C)(C)C)o1` was tested. Which inhibition did it give?
A: -11.2% (inactive)

Q: With `COc1cccc(OCc2nnc3n2N=C(c2ccccc2)C(CC(=O)O)S3)c1` (configuration not stated) as the molecule, how does the inhibition read?
A: -0.13% (inactive)

Q: For `COc1ccc(/C=N/NC(=O)C(C)N(c2ccc(OC)cc2)S(C)(=O)=O)cc1` (configuration not stated), which inhibition is on record?
A: -4.5% (inactive)

Q: Which inhibition does the source give for `COCCCN(C(=S)Nc1c(C)cc(C)cc1C)C(C)c1ccncc1` (configuration not stated) here?
A: -2.52% (inactive)

Q: How did the inhibition turn out when `COc1ccc(NC(=O)COC(=O)CNC(=O)C2CCCCC2)cc1` was run?
A: 32.3% (active)

Q: For `N#Cc1nc(N)nc(N(c2ccccc2)c2ccccc2)n1`, which inhibition is on record?
A: 56.4% (active)

Q: With `COc1ccc(CNC(=O)C(Cc2ccccc2)n2cccc2)cc1` (configuration not stated) as the molecule, how does the inhibition read?
A: 2.08% (inactive)

Q: `COc1ccc(CNC(=O)C2(CC3CC(c4ccccc4)=NO3)CCN(C(=O)c3cccc(O)c3)CC2)cc1` (configuration not stated) was tested. Which inhibition did it give?
A: -1.66% (inactive)

Q: With `CCCC(=O)Nc1cc(OCC)c(NC(=O)NC2CCCCC2)cc1OCC` as the molecule, how does the inhibition read?
A: -3.59% (inactive)

Q: With `COc1ccc(C2=NS(=O)(=O)N(C)C(C(=O)NC(C)c3ccccc3)=C2)cc1` (configuration not stated) as the molecule, how does the inhibition read?
A: 11.2% (inactive)

Q: How did the inhibition turn out when `O=C(NCc1ccco1)c1nc(-c2ccccc2)n(-c2ccccc2)n1` was run?
A: -1.81% (inactive)

Q: For `Cc1cc(C)c(C#N)c(SCc2ccccc2C(=O)O)n1`, which inhibition is on record?
A: -2.52% (inactive)

Q: Which inhibition does the source give for `CCOc1ccc(CN2CCN(Cc3ccc(C)o3)CC2CCO)cc1` (configuration not stated) here?
A: -3.26% (inactive)

Q: For `Cc1ccc(CNC(=O)Cn2cnc(S(=O)(=O)N3CCCCC3)c2)o1`, which inhibition is on record?
A: 17.4% (active)

Q: With `O=C1c2cccnc2C(=O)N1Cc1cccs1` as the molecule, how does the inhibition read?
A: 0.86% (inactive)

Q: With `CC(OC(=O)CCC(=O)c1ccccc1)C(=O)Nc1ccc(F)cc1` (configuration not stated) as the molecule, how does the inhibition read?
A: -70.5% (inactive)

Q: How did the inhibition turn out when `Cc1ccc(C(C)C)c(OCCSc2nc3ccccc3n2CC(=O)O)c1` was run?
A: 2.31% (inactive)

Q: For `O=C(O)CC(c1ccccc1F)N1Cc2ccccc2C1=O` (configuration not stated), which inhibition is on record?
A: 0.38% (inactive)

Q: `COn1c(=O)c(=O)n(OC)c2ccccc21` was tested. Which inhibition did it give?
A: 2.56% (inactive)

Q: Which inhibition does the source give for `Cc1cccc(-n2c(C)cc(/C=N\NC(=O)c3cccs3)c2C)c1` here?
A: -1.99% (inactive)

Q: With `O=C(Nc1cccc2cccnc12)c1cccc(Cl)c1` as the molecule, how does the inhibition read?
A: 5.74% (inactive)

Q: How did the inhibition turn out when `O=C(CSCc1cccs1)N1CCCC1` was run?
A: -3.58% (inactive)

Q: Which inhibition does the source give for `CS(=O)(=O)c1ccc(Cl)c(NC(=O)COC(=O)c2ncc(Cl)c(Cl)c2Cl)c1` here?
A: -5.36% (inactive)

Q: For `COC1=C(N2CCOCC2)C(=O)c2ccccc2C1=O`, which inhibition is on record?
A: 21.1% (active)

Q: With `Cc1ccc(NC(=S)N(Cc2ccco2)C(C)c2cccs2)cc1` (configuration not stated) as the molecule, how does the inhibition read?
A: 22.4% (active)

Q: With `O=C(CSc1nc2ccccc2o1)N/N=C/c1ccccc1C(=O)O` as the molecule, how does the inhibition read?
A: -1.26% (inactive)

Q: How did the inhibition turn out when `CCc1ccccc1NC(=O)CSc1nnc([C@@H](NC(=O)OC(C)(C)C)C(C)C)o1` was run?
A: 25.9% (active)

Q: For `CCOc1ccc2nc(/N=C/c3nc(-c4ccccc4)oc3O)sc2c1`, which inhibition is on record?
A: 5.43% (inactive)

Q: With `C=CCSc1nnc2c(n1)-c1cccc3cccc-2c13` as the molecule, how does the inhibition read?
A: 4.82% (inactive)

Q: For `CC(C)CN(CC(C)C)CC(O)CN(c1ccccc1)S(=O)(=O)c1ccccc1[N+](=O)[O-]` (configuration not stated), which inhibition is on record?
A: 4.97% (inactive)

Q: Which inhibition does the source give for `O=C(CN1CCN(S(=O)(=O)c2ccc(F)cc2)CC1)NC1CC1` here?
A: 0.44% (inactive)

Q: `COCCCN(C(=O)Cn1ncc2c(=O)oc3ccc(C)cc3c21)C(C)c1ccncc1` (configuration not stated) was tested. Which inhibition did it give?
A: 3.63% (inactive)

Q: For `CCC(C)NC(=O)c1cc(Cl)ccc1OC` (configuration not stated), which inhibition is on record?
A: 0.5% (inactive)

Q: How did the inhibition turn out when `Cc1ccccc1OCc1nnc(SCC(=O)N2c3ccccc3Sc3ccc(Cl)cc32)o1` was run?
A: 1.54% (inactive)

Q: For `COC(=O)c1ccccc1Oc1c(F)c(F)nc(N2CCOCC2)c1F`, which inhibition is on record?
A: 0.49% (inactive)

Q: Which inhibition does the source give for `CNc1nc(SC)nc(N(C#N)CC(=O)OC)n1` here?
A: 42.3% (active)

Q: With `CCCNC(=O)C(=O)Nc1cc2c3c(c1)CCC(=O)N3CCC2` as the molecule, how does the inhibition read?
A: 57.1% (active)

Q: `O=C(CSC1CC(=O)N(CCc2ccccc2)C1=O)Nc1ccc(Cl)cc1` (configuration not stated) was tested. Which inhibition did it give?
A: -0.89% (inactive)

Q: `CC(N=Cc1nc(-c2ccccc2)oc1O)c1ccccc1` (configuration not stated) was tested. Which inhibition did it give?
A: 1.73% (inactive)

Q: For `CC(=O)N(C1=C(Cl)C(=O)c2ccccc2C1=O)c1ccc(C(=O)O)cc1`, which inhibition is on record?
A: 41.1% (active)

Q: With `CCOC(=O)C(C)n1nc(-c2ccccc2)c2ccccc2c1=O` (configuration not stated) as the molecule, how does the inhibition read?
A: 3.78% (inactive)

Q: With `C/C(=N\NC(=O)c1ccc2ccccc2c1)c1cccnc1` as the molecule, how does the inhibition read?
A: 0.17% (inactive)

Q: For `Cc1ccc(/C=C/C(=O)Nc2ccc([N+](=O)[O-])c(NC(=O)/C=C/c3ccc(C)o3)c2)o1`, which inhibition is on record?
A: 7.56% (inactive)

Q: Which inhibition does the source give for `C#CCOCCOCCOCCNc1nc(N2CCN(C(=O)[C@H](CCCCN)n3cc([C@@H](N)C(C)CC)nn3)CC2)nc(N2CCN(C(=O)[C@H](Cc3ccc(O)cc3)n3cc([C@@H](N)C(C)CC)nn3)CC2)n1` (some centres not stated) here?
A: 5.02% (inactive)

Q: Which inhibition does the source give for `COc1ccccc1CCNC(=O)CN1C(=O)NC2(CCCC2)C1=O` here?
A: -1.76% (inactive)

Q: For `COc1ccc(C(CCN(Cc2ccc(OC)c(OC)c2)C(=O)CCl)c2ccccc2)cc1` (configuration not stated), which inhibition is on record?
A: 59.9% (active)

Q: With `COc1ccc(C(C)NC(=O)C23CC4CC(CC(C4)C2)C3)cc1` (configuration not stated) as the molecule, how does the inhibition read?
A: -3.76% (inactive)

Q: How did the inhibition turn out when `N#Cc1ccccc1NC(=O)c1cccc(COc2ccc(Cl)cc2Cl)c1` was run?
A: 2.17% (inactive)

Q: How did the inhibition turn out when `CCOc1cc(C2/C(=C(/O)c3ccc(S(=O)(=O)N4CCCCC4)cc3)C(=O)C(=O)N2CCOC)ccc1O` (configuration not stated) was run?
A: 2.14% (inactive)

Q: How did the inhibition turn out when `CC12CCC(=O)N1C(C(=O)Nc1ccc(F)c(F)c1F)CS2` (configuration not stated) was run?
A: 2.04% (inactive)

Q: `CCc1ccccc1NC(=O)CSc1nnc([C@@H](NC(=O)OC(C)(C)C)C(C)CC)o1` (some centres not stated) was tested. Which inhibition did it give?
A: 36.5% (active)

Q: `c1csc(CN2CCN(Cc3cccs3)C2c2cccs2)c1` was tested. Which inhibition did it give?
A: 17% (active)

Q: `Cc1ccc(NC(=O)CSc2nnc(COc3ccccc3C)o2)cc1` was tested. Which inhibition did it give?
A: 2.58% (inactive)

Q: `COc1ccc(Cl)cc1NC(=O)CCN1CCOCC1` was tested. Which inhibition did it give?
A: -1.4% (inactive)
